Experimental data: PubChem BioAssay (NCATS)
Results filed as inconclusive are left out. Activity calls are given as the source filed them. Calls come from the whole dose curve; as a rule, active = well fitted curve in the direction sought with a large enough effect; inconclusive = small, poorly fitted or top-dose-only effect, or another doubt; inactive = no such curve, though single readings can be large; an effect the other way counts as inactive or inconclusive.

Key:
[1] = qHTS to identify inhibitors of the type 1 interferon - major histocompatibility complex class I in skeletal muscle: primary screen against the NCATS LOPAC collection (AID 1347405);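 note: lytic HiBiT luminescence reporting HLA-B protein level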
In short: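 CRISPR-engineered immortalized human myoblasts (C25cl48) with HiBiT fused to endogenous HLA-B*08:01, stimulated with 4 ng/ml IFN-beta. LOPAC compounds tested as a 7-point 1:4.3 titration (top 46 uM final), 24 h at 37 C; lytic HiBiT luminescence read.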

[2] = qHTS for inhibitors of adenylyl cyclases using a fission yeast platform: a pilot screen against the NCATS LOPAC library (AID 1347410)
In short: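 S. pombe CHP2027 (AC9-GNAS-PDE4D2) carrying PKA-repressed fbp1-GFP, incubated 18 h at 30C in EMM with LOPAC compounds at up to 57 uM. GFP gain-of-signal read by laser scanning cytometry; DMSO negative control.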

[3] = qHTS to identify inhibitors of the type 1 interferon - major histocompatibility complex class I in skeletal muscle: primary screen against the NCATS Mechanism Interrogation Plate v5.0 (MIPE) Libary (AID 1347411); note: nearly all actives have a fitted effect of over 65% in size
In short: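 Immortalized human myoblasts (C25cl48) with HiBit knocked into endogenous HLA-B*08:01 were stimulated with 4 ng/ml IFN-beta and given compounds in 11-point 1:3 titration from 46 uM. After 24 h at 37 C, lytic HiBiT luminescence was read.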

[4] = target: Protein phosphatase 1D (Homo sapiens) (UniProt O15297); assay: RapidFire Mass Spectrometry qHTS Assay for Modulators of WT P53-Induced Phosphatase 1 (WIP1) (AID 1347424);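 note: amount of dephosphorylated VEPPL-S-QETFS peptide product formed by WIP1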; note: potency is the fitted concentration of half-maximal effect
Sequence of Protein phosphatase 1D (Homo sapiens) (O15297 whole entry, looked up): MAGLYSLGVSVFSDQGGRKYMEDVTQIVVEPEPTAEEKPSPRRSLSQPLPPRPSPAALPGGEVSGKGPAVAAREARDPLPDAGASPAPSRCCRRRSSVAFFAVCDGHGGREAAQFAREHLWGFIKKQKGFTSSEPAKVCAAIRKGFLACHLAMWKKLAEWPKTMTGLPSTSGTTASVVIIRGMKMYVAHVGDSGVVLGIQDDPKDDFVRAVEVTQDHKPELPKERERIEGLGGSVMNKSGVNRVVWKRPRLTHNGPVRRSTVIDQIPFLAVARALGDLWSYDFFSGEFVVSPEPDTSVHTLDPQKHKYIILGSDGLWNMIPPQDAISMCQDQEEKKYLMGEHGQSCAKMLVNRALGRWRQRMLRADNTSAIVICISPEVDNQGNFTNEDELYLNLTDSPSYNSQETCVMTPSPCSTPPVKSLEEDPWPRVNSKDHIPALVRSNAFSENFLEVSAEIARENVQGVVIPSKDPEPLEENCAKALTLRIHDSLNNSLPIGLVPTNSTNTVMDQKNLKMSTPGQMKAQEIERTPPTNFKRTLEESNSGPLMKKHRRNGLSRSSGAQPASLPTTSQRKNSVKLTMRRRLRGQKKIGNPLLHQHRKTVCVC
In short: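 10 nM WIP1 + cpd, 1 h RT; + 2 uM VEPPL-pS-QETFS, 5 min RT; stop 0.5% formic acid; labelled product standard 1 uM; RapidFire MS. Buffer 50 mM Tris pH 7.5, 30 mM MgCl2, 1 mM TCEP.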

[5] = Validation qHTS assay for inhibitors of Activation Induced Cytidine Deaminase (AID): UDG Counterscreen signal (AID 1347427)
In short: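 Counterscreen read of UDG activity (2 U/mL, 4/3x) in the FRET deamination format with AID (1 uM, 4/3x), DJC20/DJC23 substrates (250 nM, 4x), 4 h at room temperature. NaOH stop, fluorescence at 560 ex/665 em.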

[6] = target: Single-stranded DNA cytosine deaminase (Homo sapiens) (UniProt Q9GZX7); assay: Validation qHTS assay for inhibitors of Activation Induced Cytidine Deaminase (AID): AID signal (AID 1347429)
Sequence of Single-stranded DNA cytosine deaminase (Homo sapiens) (Q9GZX7 whole entry, looked up): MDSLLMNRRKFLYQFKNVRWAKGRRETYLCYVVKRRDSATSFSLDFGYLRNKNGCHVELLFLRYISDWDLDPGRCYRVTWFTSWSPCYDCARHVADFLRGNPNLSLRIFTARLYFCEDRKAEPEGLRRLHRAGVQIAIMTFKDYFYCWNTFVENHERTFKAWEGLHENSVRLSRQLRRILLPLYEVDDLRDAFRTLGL
In short: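 FRET deamination assay: 1 uM AID (4/3x stock) with UDG, compound up to 114 uM, then 250 nM DJC20/DJC23 substrate (4x stock) for 4 hr at room temperature. NaOH added, 30 min; fluorescence read 540/590 nm.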

[7] = qHTS to identify inhibitors of the type 1 interferon - major histocompatibility complex class I in skeletal muscle: primary screen against the NCATS Pharmaceutical Collection (AID 1347407);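 note: luminescence of HiBiT knocked into endogenous HLA-B as interferon-induced MHC class I level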
In short: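 Immortalized human myoblasts (C25cl48) with HiBiT knocked into endogenous HLA-B*08:01 were stimulated with 4.0 ng/ml IFN-beta and treated with compounds ([…] top 46 uM) for 24 hrs at 37 C. HiBiT lytic luminescence read.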

[8] = target: Protein phosphatase 1D (Homo sapiens) (UniProt O15297); assay: Rhodamine-PBP qHTS Assay for Modulators of WT P53-Induced Phosphatase 1 (WIP1) (AID 1347425)
In short: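 WIP1 (5 nM final) was preincubated with compound for 1 hour at room temperature. It then dephosphorylated 10 uM VEPPL-pS-QETFS peptide in Tris-HCl pH 7.5 with 30 mM MgCl2. Released Pi was detected by 10 uM Rh-PBP fluorescence (ex 525/em 598 nm) read at 1-min intervals for 11 min, as delta f1 - f0.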

Measured: Potency

NCC1(CC(=O)O)CCCCC1
inactive: [1] | [2] | [3] | [4] | [5] | [6]

Cc1cccc(C)c1NC(=O)CN1CCCC1=O
inactive: [1] | [7] | [2] | [3] | [4] | [8] | [5] | [6]

Nc1ccncc1
inactive: [1] | [2] | [4] | [8] | [5] | [6]

CC(O)(CS(=O)(=O)c1ccc(F)cc1)C(=O)Nc1ccc(C#N)c(C(F)(F)F)c1 (stereo not drawn)
inactive: [1] | [2] | [3]

N[C@@H](Cc1ccc(N(CCCl)CCCl)cc1)C(=O)O
inactive: [7] | [3] | [4]

Clc1ccc(CCC(Cn2ccnc2)Sc2c(Cl)cccc2Cl)cc1 (stereo not drawn)
inactive: [7] | [4] | [8]

C=C1C[C@@H]2[C@H](CC[C@]3(C)C(=O)CC[C@@H]23)[C@@]2(C)C=CC(=O)C=C12
inactive: [7] | [4]

CCCC1CCCCN1 (stereo not drawn)
inactive: [7] | [4] | [8]

CC(C)CC(N(C)C)C1(c2ccc(Cl)cc2)CCC1 (stereo not drawn)
inactive: [7] | [4] | [8]

COc1ccc(C(=O)c2c(C)n(CCN3CCOCC3)c3ccccc23)cc1
inactive: [7] | [4] | [8]

CCC(C(N)=O)N1CCCC1=O (stereo not drawn)
inactive: [7] | [4]

N[C@@H](Cc1ccc(Oc2cc(I)c(O)c(I)c2)c(I)c1)C(=O)O
active: [4] 12.6 µM
inactive: [7]

CCN(CC)C(=O)N[C@@H]1C=C2c3cccc4[nH]cc(c34)C[C@@H]2N(C)C1
inactive: [7] | [4]

C[C@]12CC[C@H]3[C@@H](CCC4=CC(=O)CC[C@@H]43)[C@@H]1CC[C@@H]2OC(=O)CCc1ccccc1
inactive: [7] | [4]
